A selection: hits, their analogues and other compounds. The true share with any hit is near 11%.
IMPase Li inh – qHTS Assay for Identifying the Cell-Membrane Permeable IMPase Inhibitors: Potentiation with Lithium. CHO-M1 cells, IP1 TR-FRET (IP-One), carbachol + lithium. Potency, µM (highest dose often 59.4 µM), actives largely listed as inhibitors. 210,000 tested, 0.35% active. AID 1457, 2008; active = well fitted inhibition curve with a large enough effect; inconclusive = small, poorly fitted or top-dose-only effect; inactive = no such curve, though single readings can be large or run the other way;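 also: IP1 builds up when IMPase is blocked and the TR-FRET signal falls; nearly all actives have a fitted effect of over 50% in size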
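CHO cells stably expressing M1 receptor (2000/well) were cultured 16–30 h, then exposed to compounds with a small lithium addition for 30 min at 37C. IP1 was measured by TR-FRET competition; AC50 from Hill fits.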
IMPase cell inh – qHTS Assay for Identifying the Cell-Membrane Permeable IMPase Inhibitors; CHO-M1 cells, IP1 accumulation, HTRF TR-FRET ratio; inhibition (IP1 accumulation), % at 46.1 µM; 120,000 tested, under 10 active; AID 901, 2007; active = well fitted curve in the direction sought with a large enough effect in the signal ratio, not every such curve was filed as active; inconclusive = small, poorly fitted or top-dose-only effect, or a change in a side signal; inactive = no such curve, though single readings can be large or run the other way; the % refers to the signal ratio;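 also: cells stimulated with carbachol in lithium chloride buffer; higher means more IMPase inhibition seen as more IP1 and lower FRET ratio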
Target sequence (P97697 whole entry, looked up): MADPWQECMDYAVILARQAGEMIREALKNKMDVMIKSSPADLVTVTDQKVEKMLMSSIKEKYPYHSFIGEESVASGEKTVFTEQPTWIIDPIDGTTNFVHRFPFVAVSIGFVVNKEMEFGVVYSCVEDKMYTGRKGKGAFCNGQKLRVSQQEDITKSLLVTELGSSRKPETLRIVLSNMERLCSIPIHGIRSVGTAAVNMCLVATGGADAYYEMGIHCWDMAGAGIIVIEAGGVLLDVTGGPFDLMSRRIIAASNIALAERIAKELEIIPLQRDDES
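CHO-M1 cells (CHO stably expressing M1 receptor), compound up to 46 uM final, stimulated with carbachol (50 uM as added) in buffer with 50mM LiCl, pH 7.4, 30 min at 37C. Cytosolic IP1 read by TR-FRET; AC50 from Hill fits.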
ALDH1A1 block – qHTS Assay for Inhibitors of Aldehyde Dehydrogenase 1 (ALDH1A1); Aldehyde dehydrogenase 1A1 (Homo sapiens), P00352; Purified ALDH1A1, NADH fluorescence, propionaldehyde substrate; Potency, µM (highest dose often 75.3 µM), hits mostly inhibitors; 220,000 tested, 7.3% active
HPGD block – qHTS Assay for Inhibitors of HPGD (15-Hydroxyprostaglandin Dehydrogenase) | Potency, µM, usual class: inhibitors | purified HPGD, NADH fluorescence kinetic, PGE2 substrate | 15-hydroxyprostaglandin dehydrogenase [NAD(+)] (Homo sapiens), P15428 | 150,000 tested, 4.3% active
Target sequence (P15428 whole entry, looked up): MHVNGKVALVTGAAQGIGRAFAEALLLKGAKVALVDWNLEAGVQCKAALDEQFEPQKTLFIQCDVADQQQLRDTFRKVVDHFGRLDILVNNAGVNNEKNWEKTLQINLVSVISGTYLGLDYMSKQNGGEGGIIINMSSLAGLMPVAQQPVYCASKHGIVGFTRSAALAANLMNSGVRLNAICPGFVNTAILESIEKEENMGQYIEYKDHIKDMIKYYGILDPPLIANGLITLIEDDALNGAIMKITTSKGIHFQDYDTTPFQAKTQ
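20 nM HPGD preincubated 15 min at room temperature with compound in 50 mM Tris-HCl pH 8, 0.01% Tween 20. Started with 1 mM NAD+ and 30 uM prostaglandin E2; NADH fluorescence (360/450 nm) read 5 times over 30-s intervals, last minus first.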
PNC assembly inh – High Content Assay for Compounds that inhibit the Assembly of the Perinucleolar Compartment | activity change (PNC), negative = inhibition, % at 10 µM | PC3M PTB-GFP, PNC prevalence imaging, 16 h; active compounds read low | 140,000 tested, 3.1% active;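 active = readout at or below -70, meaning at least 70% loss of cells showing the perinucleolar compartment, a nuclear body marking cancer cells; inconclusive = readout between -30 and a set limit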
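PC3M cells stably expressing PTB-GFP, 750–1000 cells/well, treated 16 h at 37 °C with compound (23 nl of library stock), in duplicate. After paraformaldehyde fixation and Hoechst stain, imaged at 20x; PNC prevalence scored by image analysis.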
A number is an active result; [ ] = remark or other dose. Unless noted, calls follow the shape of the dose curve; as a rule, active = well fitted inhibition curve with a large enough effect (not every such curve was filed as active); inconclusive = small, poorly fitted or top-dose-only effect, or another doubt; inactive = no such curve, though single readings can be large or run the other way.

How did CCCNC(=O)c1ccc(SC)cc1OC do in these assays?
IMPase Li inh: inactive; IMPase cell inh: inactive; ALDH1A1 block: inconclusive; HPGD block: 25.1µM; PNC assembly inh: inconclusive

What do the screens show for `CCOC(=O)CCSc1n[nH]c(=S)s1`?
ALDH1A1 block: 1.8µM

What do the screens show for `CC(C)OC(=O)/C(C#N)=C\c1cccnc1`?
IMPase Li inh: inactive; ALDH1A1 block: 8.9µM

What do the screens show for `CCCCc1noc2c1/C(=N\O)CC(c1ccccc1)C2` (configuration not stated)?
IMPase Li inh: inactive; IMPase cell inh: inactive; ALDH1A1 block: inactive; HPGD block: inactive; PNC assembly inh: inactive

What do the screens show for `O=C(NC(=S)Nc1cc(C(F)(F)F)ccc1N1CCOCC1)c1sc2ccccc2c1Cl`?
IMPase Li inh: inactive; IMPase cell inh: inactive; ALDH1A1 block: 7.9µM; HPGD block: inactive; PNC assembly inh: inactive

How did COc1cccc2c1C(=O)c1c(O)c3c(c(O)c1C2=O)C[C@@](O)(C(=O)CO)C[C@@H]3O[C@@H]1C[C@H](N)[C@H](O)[C@H](C)O1 do in these assays?
IMPase Li inh: inactive; ALDH1A1 block: 20µM; HPGD block: inactive

How did C=C(C(=O)O)[C@@H]1CC[C@@]2(C)CCC[C@](C)(O)[C@@H]2C1 do in these assays?
IMPase Li inh: inactive; ALDH1A1 block: inactive; HPGD block: inactive

Results for O=C(CSc1nc2cc(Cl)ccc2o1)c1cccs1 ?
IMPase Li inh: inactive; IMPase cell inh: inactive; ALDH1A1 block: inactive; HPGD block: 14µM; PNC assembly inh: inconclusive

What do the screens show for `Cc1noc(C)c1CSc1ncnc2sc(C)c(C)c12`?
IMPase Li inh: inactive; IMPase cell inh: inactive; ALDH1A1 block: inactive; HPGD block: inactive; PNC assembly inh: inactive

What do the screens show for `Cc1cccc(C)c1NC(=O)C(c1ccccc1)N1CCOCC1` (configuration not stated)?
IMPase Li inh: inactive; IMPase cell inh: inactive; ALDH1A1 block: inactive; HPGD block: inactive; PNC assembly inh: inconclusive

What do the screens show for `CCOC(=O)c1ccc(/C=C2/C=C(c3ccccc3)N(c3ccc(Cl)c(C(=O)O)c3)C2=O)cc1`?
IMPase Li inh: inactive; ALDH1A1 block: 11µM; HPGD block: inactive; PNC assembly inh: inactive

How did CC(C)NC(=O)c1onc(CSc2ccccc2F)c1C(=O)O do in these assays?
IMPase Li inh: inactive; IMPase cell inh: inactive; ALDH1A1 block: inactive; HPGD block: inactive; PNC assembly inh: -83.7

How did COc1ccc2c(c1)N(C[C@@H](C)CN(C)C)c1ccccc1S2 do in these assays?
IMPase Li inh: inactive; IMPase cell inh: inactive; ALDH1A1 block: inactive; HPGD block: inactive

Results for Cc1cc(C)cc(Cn2ncc(Cl)c(Cl)c2=O)c1 ?
IMPase Li inh: inactive; ALDH1A1 block: 28µM; HPGD block: inactive; PNC assembly inh: inconclusive

How did Cc1ccccc1N/N=C1\CCCNC1=O do in these assays?
IMPase Li inh: inactive; IMPase cell inh: inactive; ALDH1A1 block: 10µM; HPGD block: 22µM; PNC assembly inh: inactive

How did O=C1[C@H]2[C@H]3[C@H](O)[C@H](O)C/C(=N/OC[C@@H](O)COCc4ccco4)[C@H]3CC[C@@H]2C(=O)N1Cc1ccc2c(c1)OCO2 do in these assays?
ALDH1A1 block: inactive[13.5 µM]

What do the screens show for `CCCOn1c(OCC(C)C)nc2ccccc2c1=O`?
IMPase Li inh: inactive; IMPase cell inh: inactive; ALDH1A1 block: 22µM; HPGD block: inactive; PNC assembly inh: inactive

Results for O=C(N/N=C/C=C/c1ccccc1)c1n[nH]c2c1CCC2 ?
IMPase Li inh: inactive; IMPase cell inh: inactive; ALDH1A1 block: inactive; HPGD block: inactive; PNC assembly inh: -98

What do the screens show for `O=C(NCCC1=CCCCC1)C(=O)NCC1OCCCN1S(=O)(=O)c1ccc(F)cc1` (configuration not stated)?
IMPase Li inh: inactive; ALDH1A1 block: 22µM

How did O=C(N/N=C1/C[C@@H](O)[C@@H](O)[C@@H]2[C@@H]3C(=O)N(Cc4ccc5c(c4)OCO5)C(=O)[C@H]3CC[C@@H]12)OCc1ccccc1 do in these assays?
ALDH1A1 block: inactive[13.5 µM]

How did Cc1ccccc1CS(=O)(=O)c1nnc([C@H](Cc2ccccc2)NC(=O)OC(C)(C)C)o1 do in these assays?
IMPase Li inh: inactive; IMPase cell inh: inactive; ALDH1A1 block: 14µM; HPGD block: 7.1µM; PNC assembly inh: inconclusive

What do the screens show for `CC12CN3CC(C)(CN(C1)C3c1ccccc1F)C2` (configuration not stated)?
ALDH1A1 block: inactive

What do the screens show for `CC1CCN(S(=O)(=O)c2ccc(NC(=O)CSc3ncccc3C(=O)O)cc2)CC1`?
IMPase Li inh: inactive; IMPase cell inh: inactive; ALDH1A1 block: 25µM; HPGD block: 14µM; PNC assembly inh: inactive

Results for CCN(Cc1ccccc1)C(=O)c1nn(-c2ccc(OC)cc2)c(=O)c2c1c1ccccc1n2C ?
IMPase Li inh: inactive; ALDH1A1 block: inconclusive

What do the screens show for `N#CC1=C(N)NC(SCC(=O)Nc2ccccc2)=C(C#N)C12CCCC2`?
IMPase Li inh: inactive; IMPase cell inh: inactive; ALDH1A1 block: 4.5µM; HPGD block: 18µM; PNC assembly inh: inactive

What do the screens show for `COc1ccc(CCNC(=O)C(=O)Nc2ccc(C)c(C)c2)cc1`?
IMPase cell inh: inactive

Results for Cc1ccc(NC(=S)N2CCCC(CO)C2)c(C)c1 (configuration not stated) ?
IMPase Li inh: inactive; ALDH1A1 block: inactive

Results for CCc1nc(N[C@@H](CC(C)C)C(=O)O)c2oc3ccccc3c2n1 ?
IMPase Li inh: inactive; IMPase cell inh: inactive; ALDH1A1 block: 0.891µM; HPGD block: inactive; PNC assembly inh: inactive

Results for CCOc1ccccc1-n1c(SCC(=O)NC(C)CC)nnc1-c1ccoc1C (configuration not stated) ?
IMPase Li inh: inactive; IMPase cell inh: inactive; ALDH1A1 block: inactive; HPGD block: inactive; PNC assembly inh: inactive

How did Cc1ccc(COC(=O)c2[nH]c3c(c2C)C(=O)CC(c2ccc(Cl)cc2)C3)cc1 (configuration not stated) do in these assays?
IMPase cell inh: inactive

How did Cn1c(=O)c(-c2cccc(F)c2)nc2cncnc21 do in these assays?
IMPase Li inh: inactive; ALDH1A1 block: inconclusive

What do the screens show for `Cc1cc(C(=O)CN2CCCCC2)c(C)n1-c1ccc(F)cc1`?
IMPase Li inh: inactive; IMPase cell inh: inactive; ALDH1A1 block: inactive; HPGD block: inconclusive; PNC assembly inh: inconclusive

What do the screens show for `CCCCC(CC)C/C=C1\CC(C(=O)OCC)Oc2ccccc21` (configuration not stated) (tested in a mixture with another compound)?
IMPase Li inh: inactive; ALDH1A1 block: inactive; HPGD block: inactive

How did CC(=O)c1cc(C(=O)Nc2ccc(C(=O)O)cc2)oc1C do in these assays?
IMPase Li inh: inactive; IMPase cell inh: inactive; ALDH1A1 block: inactive; HPGD block: inactive; PNC assembly inh: inconclusive

Bioassay records deposited in PubChem BioAssay by National Center for Advancing Translational Sciences (NCATS).
